Laboratory results: the supplement of paper PMC9794691

Assays:
H1975 [1] = assay: area under confluence curve of compound monotherapy; compare to DMSO control AUC of the same experiment (AUC (confluence x time, arbitrary))
Procedure, shortened: (§1)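 Adenocarcinoma lines were grown in RPMI 1640 with 10% FBS at 37 °C and 5% CO2, seeded at 20,000–30,000 cells/well in 48-well plates, and treated the next day with test compound alone at one dose: 1 uM or the highest dose giving <50% parental inhibition. Every 3–4 days the wells were washed with PBS and the drug was refreshed, and medium was drug-free from the DTP stage (10–21 days). IncuCyte tracked confluence until wells given only an EGFR inhibitor regrew. Area under the confluence curve was calculated in Prism, taking the median of triplicates where run, and set beside the vehicle value from the same experiment.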

HCC2279 [2] = assay: as above
Procedure, shortened: as §1

HCC2935 [3] = assay: as above
Procedure, shortened: as §1

HCC4006 [4] = assay: as above
Procedure, shortened: as §1

HCC827 [5] = assay: as above
Procedure, shortened: as §1

II-18 [6] = assay: as above
Procedure, shortened: as §1

H1975 [7] = assay: area under confluence curve of osimertinib + compound combination regimen (DTP regrowth); compare to osimertinib-only DTP control AUC of the same experiment (AUC (confluence x time, arbitrary)); details: test compound dose 300 nM, DMSO control AUC in same experiment: 20657
Procedure, shortened: (§2)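 EGFR-mutant NSCLC lines went into 48-well plates at 20,000–30,000 cells/well in RPMI 1640 with 10% FBS and were kept at 37 °C, 5% CO2. Cells got either the EGFR inhibitor plus a fixed-dose test compound from the start through the persister stage (10–21 days) and then drug-free medium, or the inhibitor alone followed by the test compound. Medium was changed every 3–4 days until wells given only the inhibitor regrew to confluence. The endpoint was the area under the IncuCyte confluence–time curve, calculated in Prism and reported as the median of triplicates where available.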

HCC2279 [8] = assay: as above; details: test compound dose 300 nM, DMSO control AUC in same experiment: 40085
Procedure, shortened: as §2

HCC2935 [9] = assay: as above; details: test compound dose 300 nM, DMSO control AUC in same experiment: 15413
Procedure, shortened: as §2

HCC4006 [10] = assay: as above; details: test compound dose 300 nM, DMSO control AUC in same experiment: 10921
Procedure, shortened: as §2

HCC827 [11] = assay: as above; details: test compound dose 300 nM, DMSO control AUC in same experiment: 43928
Procedure, shortened: as §2

II-18 [12] = assay: as above; details: test compound dose 300 nM, DMSO control AUC in same experiment: 7080
Procedure, shortened: as §2

[13] = 1000 nM, DMSO control AUC in same experiment: 15857
[14] = 1000 nM, DMSO control AUC in same experiment: 14404
[15] = 1000 nM, DMSO control AUC in same experiment: 19215
[16] = 1000 nM, DMSO control AUC in same experiment: 18415
[17] = 1000 nM, DMSO control AUC in same experiment: 21320
[18] = 1000 nM, DMSO control AUC in same experiment: 11834
[19] = dosing schedule: upfront, osimertinib-only DTP control AUC in same experiment: 19044

For `CN(C)CCCOc1ccc(-c2ccc3ncc4c(c3c2)n(C2CCOCC2)c(=O)n4C)cn1`, the “area under confluence curve” value (H1975 [1]; 300 nM, DMSO control AUC in same experiment: 26223) was 22300, the “area under confluence curve” value (HCC2279 [2]; 300 nM, DMSO control AUC in same experiment: 14404) was 14100 and the “area under confluence curve” value (HCC2935 [3]; 300 nM, DMSO control AUC in same experiment: 19215) was 21000. The “area under confluence curve” value (HCC4006 [4]; 300 nM, DMSO control AUC in same experiment: 18415) was 20100, the “area under confluence curve” value (HCC827 [5]; 300 nM, DMSO control AUC in same experiment: 21320) was 20700 and the “area under confluence curve” value (II-18 [6]; 300 nM, DMSO control AUC in same experiment: 11834) was 12300.
In the case of `C[C@@H](Oc1cc(-c2cnn(C3CCNCC3)c2)cnc1N)c1c(Cl)ccc(F)c1Cl` [Crizotinib], the “area under confluence curve” value (H1975 [1]; [13]) is reported as 9870, the “area under confluence curve” value (HCC2279 [2]; [14]) is reported as 13900 and the “area under confluence curve” value (HCC2935 [3]; [15]) is reported as 19300. For the same compound, the “area under confluence curve” value (HCC4006 [4]; [16]) was 16500, the “area under confluence curve” value (HCC827 [5]; [17]) was 19500 and the “area under confluence curve” value (II-18 [6]; [18]) was 6690.
With `O=C(c1cc(Cc2n[nH]c(=O)c3ccccc23)ccc1F)N1CCN(C(=O)C2CC2)CC1` [Olaparib] the “area under confluence curve” value (H1975 [1]; [13]) was 12200, the “area under confluence curve” value (HCC2279 [2]; [14]) was 14700 and the “area under confluence curve” value (HCC2935 [3]; [15]) was 20800. For the same compound, the “area under confluence curve” value (HCC4006 [4]; [16]) was 19900, the “area under confluence curve” value (HCC827 [5]; [17]) was 20700 and the “area under confluence curve” value (II-18 [6]; [18]) was 10800.
For `CCN1CCN(Cc2ccc(Nc3ncc(F)c(-c4cc(F)c5nc(C)n(C(C)C)c5c4)n3)nc2)CC1` [Abemaciclib], the “area under confluence curve” value (H1975 [1]; 100 nM, DMSO control AUC in same experiment: 14522) was 13800, the “area under confluence curve” value (HCC2279 [2]; 100 nM, DMSO control AUC in same experiment: 27284) was 22900 and the “area under confluence curve” value (HCC2935 [3]; 100 nM, DMSO control AUC in same experiment: 11459) was 8290. For the same compound, the “area under confluence curve” value (HCC4006 [4]; 100 nM, DMSO control AUC in same experiment: 10921) was 9680, the “area under confluence curve” value (HCC827 [5]; 100 nM, DMSO control AUC in same experiment: 48895) was 48500 and the “area under confluence curve” value (II-18 [6]; 100 nM, DMSO control AUC in same experiment: 13556) was 14000.
With `Cn1cnc2c(F)c(Nc3ccc(Br)cc3Cl)c(C(=O)NOCCO)cc21` [Selumetinib] the “area under confluence curve” value (H1975 [1]; 300 nM, DMSO control AUC in same experiment: 14522) was 17100, the “area under confluence curve” value (HCC2279 [2]; 300 nM, DMSO control AUC in same experiment: 40085) was 37400 and the “area under confluence curve” value (HCC2935 [3]; 300 nM, DMSO control AUC in same experiment: 15413) was 17800. The “area under confluence curve” value (HCC4006 [4]; 300 nM, DMSO control AUC in same experiment: 10921) was 11800, the “area under confluence curve” value (HCC827 [5]; 300 nM, DMSO control AUC in same experiment: 48895) was 45800 and the “area under confluence curve” value (II-18 [6]; 300 nM, DMSO control AUC in same experiment: 18482) was 15300.
`O=C(NC[C@H](O)CN1CCc2ccccc2C1)c1ccnc(NC2CCC2)c1` + C=CC(=O)Nc1cc(Nc2nccc(-c3cn(C)c4ccccc34)n2)c(OC)cc1N(C)CCN(C)C [osimertinib] was tested, and the “area under confluence curve” value (H1975 [7]; dosing schedule: sequential, osimertinib-only DTP control AUC in same experiment: 15943) was 14900, the “area under confluence curve” value (H1975 [7]; dosing schedule: upfront, osimertinib-only DTP control AUC in same experiment: 27804) was 25700 and the “area under confluence curve” value (HCC2279 [8]; dosing schedule: sequential, osimertinib-only DTP control AUC in same experiment: 15997) was 8560. The “area under confluence curve” value (HCC2279 [8]; dosing schedule: upfront, osimertinib-only DTP control AUC in same experiment: 28057) was 8330, the “area under confluence curve” value (HCC2935 [9]; dosing schedule: sequential, osimertinib-only DTP control AUC in same experiment: 7139) was 8090 and the “area under confluence curve” value (HCC2935 [9]; [19]) was 16100. The “area under confluence curve” value (HCC4006 [10]; dosing schedule: sequential, osimertinib-only DTP control AUC in same experiment: 14882) was 9080, the “area under confluence curve” value (HCC4006 [10]; dosing schedule: upfront, osimertinib-only DTP control AUC in same experiment: 18913) was 6670 and the “area under confluence curve” value (HCC827 [11]; dosing schedule: sequential, osimertinib-only DTP control AUC in same experiment: 5666) was 5240. For the same compound, the “area under confluence curve” value (HCC827 [11]; [19]) was 24000, the “area under confluence curve” value (II-18 [12]; dosing schedule: sequential, osimertinib-only DTP control AUC in same experiment: 21122) was 18800 and the “area under confluence curve” value (II-18 [12]; dosing schedule: upfront, osimertinib-only DTP control AUC in same experiment: 22894) was 6900.
